The full data set covers some 8,800 targets. This sample favours those with a hit. About 0.5% of all pairs of compound and target were hits.
Key:
Experiment in all cases: log2 fold change, soluble protein after heating vs DMSO (PISA); higher = thermal stabilisation; K562 lysate, 10 uM; active = over 0.2 and 3.5 SD of the protein, either way, in both replicates (recomputed)
erlotinib = compound: C#Cc1cccc(Nc2ncnc3cc(OCCOC)c(OCCOC)cc23)c1 [erlotinib]
Procedure, shortened: (§1)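 Quantification was by TMTpro 16plex LC-MS/MS with equalised channel sums, applied to the supernatant after 21,000xg for 90 min. Samples were crude K562 extract at 1 mg/mL protein in PBS pH 7.4 with 1 mM MgCl2, treated with 10 μM compound for 30 min, heated for 3 min across 48°C-58°C, pooled and brought to 0.5% NP-40 at 4°C. Values are log-two fold changes in thermal stability relative to solvent controls, from duplicates.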

[1] = compound: C/C(=N\NC(=O)C1=CC(=CC=C1)S(=O)(=O)N2CCOCC2)/C3=C(C=CC(=C3)Cl)O
Procedure, shortened: as §1

[2] = compound: C1=CC(=CC=C1C2=NC3=C(N2)C=C(C=C3)C(=O)N)OC4=CC=C(C=C4)Cl
Procedure, shortened: as §1

[3] = compound: C1=CC2=C(C=CC(=C2)/C=C\3/C(=O)NC(=NCC4=CC=CS4)S3)N=C1
Procedure, shortened: as §1

[4] = compound: C1=CC=C(C=C1)C2=NC(=C(N2)C3=CC=NC=C3)C4=CC(=C(C=C4)Cl)O
Procedure, shortened: as §1

[5] = compound: C1=CC=C2C(=C1)C3=NNC4=CC=CC(=C43)C2=O
Procedure, shortened: as §1

[6] = compound: C1CCN(C1)C(=O)NC2=CC=CC(=C2)NC3=NC=C(C(=N3)NCCC4=CN=CN4)Br
Procedure, shortened: as §1

[7] = compound: C1CN(CCC1(CC2=CC=C(C=C2)Cl)N)C3=NC=NC4=C3C=CN4
Procedure, shortened: as §1

IRAK-1-4 Inhibitor I = compound: C1COCCN1CCN2C3=CC=CC=C3N=C2NC(=O)C4=CC(=CC=C4)[N+](=O)[O-] [IRAK-1-4 Inhibitor I]
Procedure, shortened: as §1

[8] = compound: CC(=O)c1cnc2ccc(-c3cc(Cl)c(O)c(Cl)c3)nc2c1N[C@H]1CC[C@H](CN(C)C)CC1
Procedure, shortened: as §1

ralimetinib = compound: CC(C)(C)Cn1c(N)nc2ccc(-c3[nH]c(C(C)(C)C)nc3-c3ccc(F)cc3)nc21 [ralimetinib]
Procedure, shortened: as §1

[9] = compound: CC(C)(O)CC(=O)NCCn1ccc2ncnc(Nc3ccc(Oc4cccc(C(F)(F)F)c4)c(Cl)c3)c21
Procedure, shortened: as §1

[10] = compound: CC(C)C1=C2N=C(C=C(N2N=C1)NCC3=CC=CC=C3)NCCCCCCN
Procedure, shortened: as §1

[11] = compound: CC1=C(C(CC(=O)N1)C2=CC=C(C=C2)C(F)(F)F)C(=O)NC3=C(C=C4C(=C3)C=NN4)F
Procedure, shortened: as §1

[12] = compound: CC1=C(C2=C(C=C1)C(=O)C3=CC=CC=C3N2CCCN)C
Procedure, shortened: as §1

[13] = compound: CC1=C(C=C(C=C1)NC(=O)C2=CC(=CC=C2)C(C)(C)C#N)NC3=CC4=C(C=C3)N=CN(C4=O)C
Procedure, shortened: as §1

[14] = compound: CC1=C(C=C(C=C1)NC(=O)C2=CC(=CC=C2)N(C)C)NC(=O)C3=CC=C(C=C3)O
Procedure, shortened: as §1

[15] = compound: CC1=CC=C(C=C1)SC2=C3C=C(SC3=CN=C2)C(=O)N
Procedure, shortened: as §1

[16] = compound: C1=CC2=NC=CN=C2C=C1/C=C/3\C(=O)NC(=O)S3
Procedure, shortened: as §1

ibrutinib = compound: C=CC(=O)N1CCC[C@@H](n2nc(-c3ccc(Oc4ccccc4)cc3)c3c(N)ncnc32)C1 [ibrutinib]
Procedure, shortened: as §1

Measured: log2 fold change

MXRA7 (UniProt P84157)
UniProt P84157, sequence (P84157 whole entry, looked up): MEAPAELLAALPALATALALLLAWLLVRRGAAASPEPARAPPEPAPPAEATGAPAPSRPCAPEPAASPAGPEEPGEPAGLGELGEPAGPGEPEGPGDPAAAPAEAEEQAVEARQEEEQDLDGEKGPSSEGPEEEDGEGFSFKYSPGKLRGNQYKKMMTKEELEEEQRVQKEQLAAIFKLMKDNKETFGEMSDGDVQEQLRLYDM
inactive: erlotinib -0.001 | [1] 0.062 | [2] 0.118 | [3] 0.17 | [4] -0.062 | [5] -0.135 | [6] 0.02 | [7] 0 | IRAK-1-4 Inhibitor I -0.043 | [8] -0.234 | ralimetinib 0.108 | [9] 0.027 | [10] -0.057 | [11] -0.074 | [12] 0.024 | [13] 0.021 | [14] 0.045 | [15] -0.023

NEXN (UniProt Q0ZGT2)
UniProt Q0ZGT2, sequence (Q0ZGT2 whole entry, looked up): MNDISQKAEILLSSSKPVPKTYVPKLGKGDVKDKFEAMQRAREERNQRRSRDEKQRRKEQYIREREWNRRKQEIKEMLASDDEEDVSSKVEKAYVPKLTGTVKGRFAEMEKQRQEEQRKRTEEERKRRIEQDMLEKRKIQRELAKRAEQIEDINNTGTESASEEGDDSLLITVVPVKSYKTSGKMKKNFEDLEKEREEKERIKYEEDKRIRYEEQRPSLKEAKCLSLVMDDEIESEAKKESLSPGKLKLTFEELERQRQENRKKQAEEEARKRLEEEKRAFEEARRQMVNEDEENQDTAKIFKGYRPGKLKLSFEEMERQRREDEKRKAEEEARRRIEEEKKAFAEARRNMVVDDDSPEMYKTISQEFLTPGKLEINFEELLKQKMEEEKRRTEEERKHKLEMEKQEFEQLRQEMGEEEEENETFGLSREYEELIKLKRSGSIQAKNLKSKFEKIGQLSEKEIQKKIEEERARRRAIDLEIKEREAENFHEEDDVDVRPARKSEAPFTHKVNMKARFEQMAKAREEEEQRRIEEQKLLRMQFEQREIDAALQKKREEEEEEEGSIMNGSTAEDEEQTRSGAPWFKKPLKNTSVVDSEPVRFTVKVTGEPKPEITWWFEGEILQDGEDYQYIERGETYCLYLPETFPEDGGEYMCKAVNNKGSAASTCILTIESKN
inactive: erlotinib 0.091 | [1] -0.011 | [2] -0.019 | [3] -0.067 | [16] -0.154 | [4] -0.144 | [5] -0.049 | [6] -0.255 | [7] 0.28 | IRAK-1-4 Inhibitor I -0.133 | ibrutinib 0.173 | [8] -0.008 | ralimetinib 0.257 | [9] 0.057 | [10] 0.066 | [11] -0.012 | [12] -0.065 | [14] 0.101 | [15] -0.017

PAPOLG (UniProt Q9BWT3)
UniProt Q9BWT3, sequence (Q9BWT3 whole entry, looked up): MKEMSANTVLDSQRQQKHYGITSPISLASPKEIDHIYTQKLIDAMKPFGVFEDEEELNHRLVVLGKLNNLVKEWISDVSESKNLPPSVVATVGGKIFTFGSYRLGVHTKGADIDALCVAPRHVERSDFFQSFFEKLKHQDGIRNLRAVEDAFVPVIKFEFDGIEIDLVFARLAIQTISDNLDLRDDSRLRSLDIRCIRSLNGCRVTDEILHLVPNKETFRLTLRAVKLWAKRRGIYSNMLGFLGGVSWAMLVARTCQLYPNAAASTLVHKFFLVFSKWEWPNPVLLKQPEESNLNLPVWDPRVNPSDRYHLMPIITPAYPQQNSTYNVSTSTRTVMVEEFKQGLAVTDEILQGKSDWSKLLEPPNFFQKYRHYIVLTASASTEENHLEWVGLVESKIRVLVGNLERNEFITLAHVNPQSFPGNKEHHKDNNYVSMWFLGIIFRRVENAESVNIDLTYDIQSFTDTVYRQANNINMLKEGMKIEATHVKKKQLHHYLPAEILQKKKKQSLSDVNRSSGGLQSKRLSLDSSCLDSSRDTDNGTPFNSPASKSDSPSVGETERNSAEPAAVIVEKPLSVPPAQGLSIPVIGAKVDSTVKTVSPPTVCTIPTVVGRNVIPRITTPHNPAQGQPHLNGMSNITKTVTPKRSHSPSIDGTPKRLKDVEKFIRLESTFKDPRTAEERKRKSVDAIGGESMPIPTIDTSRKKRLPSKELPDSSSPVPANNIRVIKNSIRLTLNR
inactive: erlotinib 0 | [1] -0.068 | [2] -0.092 | [3] 0.035 | [4] 0.055 | [5] 0.041 | [6] -0.086 | [7] 0.104 | IRAK-1-4 Inhibitor I 0.136 | ralimetinib 0.01 | [9] -0.071 | [10] -0.19 | [11] -0.089 | [12] 0.012 | [13] -0.028 | [14] -0.092

NR2C2 isoform 2 (UniProt P49116)
inactive: erlotinib 0.006 | [1] 0.135 | [2] -0.014 | [3] 0.134 | [16] -0.012 | [4] 0.064 | [5] -0.035 | [6] 0.061 | [7] -0.041 | IRAK-1-4 Inhibitor I -0.019 | ibrutinib 0.069 | [8] -0.081 | ralimetinib 0.014 | [9] 0 | [10] -0.03 | [12] -0.064 | [13] 0.044 | [14] -0.019 | [15] -0.086

P2RY1 (UniProt P47900)
inactive: erlotinib -0.014 | [2] -0.07 | [16] 0.148 | [4] 0.023 | [6] -0.024 | [7] 0.094 | IRAK-1-4 Inhibitor I 0.07 | ibrutinib -0.026 | [8] 0.102 | ralimetinib -0.045 | [9] -0.107 | [10] -0.322 | [12] 0.064 | [14] -0.009 | [15] 0.058

ORC3 (UniProt Q9UBD5)
UniProt Q9UBD5, sequence (Q9UBD5 whole entry, looked up): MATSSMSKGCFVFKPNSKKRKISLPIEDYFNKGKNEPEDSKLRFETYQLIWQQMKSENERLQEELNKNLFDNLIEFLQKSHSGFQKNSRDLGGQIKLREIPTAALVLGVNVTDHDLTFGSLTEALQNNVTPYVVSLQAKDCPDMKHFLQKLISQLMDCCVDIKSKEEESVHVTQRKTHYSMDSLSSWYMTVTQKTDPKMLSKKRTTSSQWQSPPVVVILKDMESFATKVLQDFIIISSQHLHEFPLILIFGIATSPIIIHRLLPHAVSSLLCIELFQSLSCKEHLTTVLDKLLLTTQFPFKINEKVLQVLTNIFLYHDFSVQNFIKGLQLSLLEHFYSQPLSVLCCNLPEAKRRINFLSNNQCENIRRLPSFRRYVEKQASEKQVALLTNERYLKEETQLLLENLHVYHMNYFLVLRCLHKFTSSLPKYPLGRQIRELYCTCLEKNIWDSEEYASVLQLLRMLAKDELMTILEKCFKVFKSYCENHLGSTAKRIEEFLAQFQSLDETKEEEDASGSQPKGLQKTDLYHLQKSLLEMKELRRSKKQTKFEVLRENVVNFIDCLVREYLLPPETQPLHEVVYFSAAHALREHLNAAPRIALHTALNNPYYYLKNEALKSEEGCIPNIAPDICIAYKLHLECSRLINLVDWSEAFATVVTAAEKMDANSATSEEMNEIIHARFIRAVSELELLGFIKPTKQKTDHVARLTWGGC
inactive: [8] 0.161 | [11] -0.007 | [15] 0.03

NUB1 isoform 2 (UniProt Q9Y5A7)
inactive: [13] 0.075

MT-ATP8 (UniProt P03928)
inactive: erlotinib 0.069 | [1] 0.006 | [2] -0.006 | [3] -0.041 | [16] 0.103 | [4] -0.103 | [5] -0.062 | [6] 0.116 | [7] 0.068 | IRAK-1-4 Inhibitor I 0.033 | ibrutinib -0.035 | [8] -0.052 | ralimetinib 0.005 | [9] -0.109 | [10] -0.087 | [11] -0.082 | [13] 0.153 | [14] 0.047 | [15] 0.104

NOCT (UniProt Q9UK39)
inactive: erlotinib -0.129 | [2] 0.061 | [4] 0.1 | [6] -0.134 | [7] 0.06 | IRAK-1-4 Inhibitor I 0.007 | [8] 0.001 | ralimetinib 0.068 | [9] -0.06 | [10] 0.014 | [11] 0.004 | [12] 0.114 | [13] -0.012 | [14] -0.066 | [15] 0.064

NFAT5 isoform 4 (UniProt O94916)
inactive: [16] 0.161 | ibrutinib -0.016 | [13] 0.088

MYO10 (UniProt Q9HD67)
inactive: erlotinib -0.044 | [1] -0.13 | [2] 0.19 | [3] 0.017 | [16] -0.062 | [4] 0.014 | [5] -0.16 | IRAK-1-4 Inhibitor I 0.102 | ibrutinib -0.059 | ralimetinib -0.136 | [9] -0.385 | [10] 0.035 | [11] -0.078 | [13] -0.001 | [14] 0.042

MYLK (UniProt Q15746)
inactive: [1] -0.067 | [3] 0.027 | [16] 0.025 | [5] 0.345 | [6] 0.106 | [7] -0.262 | ibrutinib 0.099 | [8] 0.226 | [11] 0.061 | [13] 0.228 | [15] 0.004

PAGE2B (UniProt Q5JRK9)
UniProt Q5JRK9, sequence (Q5JRK9 whole entry, looked up): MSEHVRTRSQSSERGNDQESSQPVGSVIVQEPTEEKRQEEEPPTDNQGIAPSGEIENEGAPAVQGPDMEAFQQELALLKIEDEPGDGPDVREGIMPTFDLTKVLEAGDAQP
inactive: erlotinib 0.056 | [1] 0.038 | [2] -0.033 | [3] -0.085 | [4] -0.021 | [5] 0.093 | [6] 0.055 | [7] 0.055 | IRAK-1-4 Inhibitor I 0.148 | [8] -0.049 | ralimetinib -0.024 | [9] -0.032 | [10] -0.054 | [11] 0.023 | [12] 0.044 | [13] -0.003 | [14] 0.238 | [15] 0.022

MUC5AC (UniProt P98088)
inactive: [4] 0.015 | IRAK-1-4 Inhibitor I -0.074 | ralimetinib -0.067 | [9] 0.06 | [11] 1.44 | [14] 0.041

MYH6 (UniProt P13533)
UniProt P13533, sequence (P13533 whole entry, looked up): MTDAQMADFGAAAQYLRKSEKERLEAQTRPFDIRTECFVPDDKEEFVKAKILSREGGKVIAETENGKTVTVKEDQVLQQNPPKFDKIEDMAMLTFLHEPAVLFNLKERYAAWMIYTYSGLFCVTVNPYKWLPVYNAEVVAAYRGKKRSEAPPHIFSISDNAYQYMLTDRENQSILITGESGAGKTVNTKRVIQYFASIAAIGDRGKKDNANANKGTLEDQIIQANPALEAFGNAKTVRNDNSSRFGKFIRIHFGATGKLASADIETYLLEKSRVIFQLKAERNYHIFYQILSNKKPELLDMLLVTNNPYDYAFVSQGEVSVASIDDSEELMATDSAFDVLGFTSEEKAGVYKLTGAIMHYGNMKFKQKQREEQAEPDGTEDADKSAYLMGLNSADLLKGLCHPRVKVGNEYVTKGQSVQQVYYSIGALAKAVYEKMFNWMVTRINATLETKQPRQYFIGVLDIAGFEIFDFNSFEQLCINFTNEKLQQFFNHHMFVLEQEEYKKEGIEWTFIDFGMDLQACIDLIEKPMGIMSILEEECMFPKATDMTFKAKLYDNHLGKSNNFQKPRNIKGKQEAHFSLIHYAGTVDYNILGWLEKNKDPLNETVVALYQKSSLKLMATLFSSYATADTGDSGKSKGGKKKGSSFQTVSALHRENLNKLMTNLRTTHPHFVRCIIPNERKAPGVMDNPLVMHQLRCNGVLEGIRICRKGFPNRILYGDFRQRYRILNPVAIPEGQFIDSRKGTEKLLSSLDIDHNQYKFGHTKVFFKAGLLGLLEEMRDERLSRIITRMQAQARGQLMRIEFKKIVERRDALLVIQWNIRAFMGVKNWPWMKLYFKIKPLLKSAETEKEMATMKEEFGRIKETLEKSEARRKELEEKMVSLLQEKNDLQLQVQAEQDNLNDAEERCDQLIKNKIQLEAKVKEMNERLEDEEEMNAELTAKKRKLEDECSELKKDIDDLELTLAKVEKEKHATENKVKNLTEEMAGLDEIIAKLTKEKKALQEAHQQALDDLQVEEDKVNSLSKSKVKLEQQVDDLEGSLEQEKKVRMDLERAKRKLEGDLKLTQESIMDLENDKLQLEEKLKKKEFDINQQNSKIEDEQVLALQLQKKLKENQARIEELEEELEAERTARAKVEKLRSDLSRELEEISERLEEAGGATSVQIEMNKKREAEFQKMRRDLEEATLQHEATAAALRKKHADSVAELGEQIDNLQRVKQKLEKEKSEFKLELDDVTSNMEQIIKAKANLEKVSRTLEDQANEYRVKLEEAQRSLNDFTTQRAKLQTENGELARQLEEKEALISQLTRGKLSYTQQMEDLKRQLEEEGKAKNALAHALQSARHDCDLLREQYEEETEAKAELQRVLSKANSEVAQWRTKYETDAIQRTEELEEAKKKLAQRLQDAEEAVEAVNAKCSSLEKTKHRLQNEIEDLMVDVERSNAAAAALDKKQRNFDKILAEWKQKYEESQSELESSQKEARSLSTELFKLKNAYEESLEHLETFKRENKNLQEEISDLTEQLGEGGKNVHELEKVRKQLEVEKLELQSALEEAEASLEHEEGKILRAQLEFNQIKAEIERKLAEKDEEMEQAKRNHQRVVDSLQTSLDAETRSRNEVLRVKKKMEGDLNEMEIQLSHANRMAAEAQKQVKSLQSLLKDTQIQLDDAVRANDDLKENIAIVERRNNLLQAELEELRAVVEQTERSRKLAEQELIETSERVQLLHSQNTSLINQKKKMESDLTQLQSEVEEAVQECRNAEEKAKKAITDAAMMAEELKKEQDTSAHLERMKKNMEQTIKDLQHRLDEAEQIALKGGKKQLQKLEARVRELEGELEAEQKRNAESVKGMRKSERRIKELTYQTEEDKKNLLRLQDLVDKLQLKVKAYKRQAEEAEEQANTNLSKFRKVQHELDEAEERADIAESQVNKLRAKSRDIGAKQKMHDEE
active: ibrutinib 0.793
inactive: erlotinib 0.107 | [2] 0.08 | [16] 0.304 | [4] 0.029 | [6] -0.049 | [7] 0.115 | IRAK-1-4 Inhibitor I 0.052 | [8] -0.017 | ralimetinib 0.045 | [9] -0.157 | [10] 0.01 | [13] 0.047 | [14] -0.081 | [15] -0.172

MYBL2 (UniProt P10244)
UniProt P10244, sequence (P10244 whole entry, looked up): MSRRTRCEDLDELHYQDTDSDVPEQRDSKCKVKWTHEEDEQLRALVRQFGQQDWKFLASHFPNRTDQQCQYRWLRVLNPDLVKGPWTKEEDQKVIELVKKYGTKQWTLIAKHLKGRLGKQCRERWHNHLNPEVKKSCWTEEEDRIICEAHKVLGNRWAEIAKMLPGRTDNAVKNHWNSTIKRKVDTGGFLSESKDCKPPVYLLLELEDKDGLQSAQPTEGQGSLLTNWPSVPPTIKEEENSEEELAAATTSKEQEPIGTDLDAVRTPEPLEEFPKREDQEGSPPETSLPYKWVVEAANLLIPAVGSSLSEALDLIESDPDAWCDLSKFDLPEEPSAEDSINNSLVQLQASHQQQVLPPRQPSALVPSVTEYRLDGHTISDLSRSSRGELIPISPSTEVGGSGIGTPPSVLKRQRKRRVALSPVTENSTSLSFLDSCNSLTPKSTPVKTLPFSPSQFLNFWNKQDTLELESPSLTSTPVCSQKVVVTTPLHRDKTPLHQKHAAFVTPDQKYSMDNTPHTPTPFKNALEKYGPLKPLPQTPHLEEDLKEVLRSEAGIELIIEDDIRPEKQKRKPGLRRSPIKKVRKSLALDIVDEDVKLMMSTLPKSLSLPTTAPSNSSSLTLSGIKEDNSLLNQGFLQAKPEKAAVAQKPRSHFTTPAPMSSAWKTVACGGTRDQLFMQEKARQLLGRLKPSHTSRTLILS
inactive: erlotinib 0.02 | [1] 0.014 | [2] -0.011 | [3] 0.035 | [4] 0.005 | [5] 0.078 | [6] -0.013 | [7] -0.036 | IRAK-1-4 Inhibitor I 0.009 | ralimetinib 0 | [9] 0.02 | [10] -0.008 | [12] 0.057 | [13] 0.048 | [14] -0.013

OSBPL1A (UniProt Q9BXW6)
inactive: erlotinib 0.235 | [2] 0.205 | [16] 0.038 | ibrutinib 0.019 | [8] -0.002 | [10] 0.116 | [11] 0.152 | [12] -0.069 | [13] 0.012 | [15] -0.028

NR2F2 (UniProt P24468)
inactive: erlotinib -0.007 | [2] 0 | [16] -0.192 | [4] 0.076 | IRAK-1-4 Inhibitor I 0.048 | ibrutinib 0.007 | [8] -0.09 | ralimetinib -0.006 | [9] -0.069 | [10] -0.067 | [11] 0.097 | [12] 0.032 | [13] -0.031 | [14] 0.065 | [15] -0.042

NAA16 (UniProt Q6N069)
inactive: [1] -0.036 | [3] -0.022 | [16] 0.027 | [4] -0.127 | [5] -0.206 | [6] 0.136 | [7] -0.038 | IRAK-1-4 Inhibitor I 0.017 | ibrutinib -0.047 | [8] 0.097 | ralimetinib -0.179 | [9] 0.085 | [11] 0.092 | [12] 0.105 | [14] 0.147 | [15] 0.062

ORC1 (UniProt Q13415)
inactive: [6] 0.216 | [7] 0.05
